Several values for one entry are separate records, joined by “and”; a condition that tells them apart may be missing. Equal entries are not always repeated. Unmarked numbers belong to inactive results. Records with an inconclusive call do not appear. Activity calls are given as the source filed them. Unless noted, the call rests on the fitted dose curve; in most records, active means well fitted curve in the direction sought with a large enough effect; inconclusive means small, poorly fitted or top-dose-only effect, or another doubt; inactive means no such curve, though single readings can be large; an effect the other way counts as inactive or inconclusive.

Assay [1] deals with Thyroid hormone receptor beta (Homo sapiens) (UniProt P10828). Put plainly: qHTS assay for small molecule antagonists of thyroid hormone receptor beta signaling (AID 588547; active means well fitted inhibition curve with a large enough effect in the signal ratio, with a control signal flat, not every such curve was filed as active; the % refers to the signal ratio;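 further: cells stimulated with 0.4 nM T3 agonist during compound exposure; on the % scale 0 is the no-effect control and ±100 the full control effect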). The following applies: TR-UAS-bla HEK293, beta-lactamase ratio, antagonist mode, 18 h. The procedure, abridged:
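Inhibition of T3-driven (0.4nM final) beta-lactamase reporter activity was measured over 0.59 nM to 92 uM compound after 18 h at 37 C. The cells were GripTite HEK293 TR-UAS-bla in charcoal/dextran-stripped serum, with CCF4 ratio read-out and IC50 from Hill fits.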
For orientation: Quantitative high-throughput screening tests each substance at several concentrations.

Assay [2] deals with Voltage-gated inwardly rectifying potassium channel KCNH2 (Homo sapiens) (UniProt Q12809). Put plainly: qHTS Assay for Small Molecule Inhibitors of the Human hERG Channel Activity (AID 588834).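 Further: top concentration of the series differs between compounds; on the % scale 0 is the no-effect control and ±100 the full control effect; lower thallium flux fluorescence means stronger hERG block; nearly all actives have a fitted effect of over 50% in size.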 The settings on record: U2OS BacMam hERG, FluxOR thallium flux fluorescence; series mostly up to 46.1 µM. The procedure, abridged:
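Homogeneous FluxOR thallium flux assay using hERG-expressing U2OS cells (BacMam). Compound treatment about 10 minutes preceded stimulation; reduced fluorescence taken as channel block.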

In assay [3] the target is Luciferin 4-monooxygenase (Photinus pyralis) (UniProt P08659). Description: Biochemical firefly luciferase enzyme assay for NPC (AID 624030).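 Further: purified P. pyralis luciferase at 10 nM with luciferin and ATP substrate; 0% = DMSO and -100% = full luciferase inhibition by PTC124 control; nearly all actives have a fitted effect of over 70% in size.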 The settings on record: purified P. pyralis luciferase, luminescence, 5 min; series mostly up to 58.6 µM. The procedure, abridged: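 Direct inhibition of firefly luciferase enzyme (10 nM final, 50 mM Tris Acetate) assessed by luminescence within 5 minutes. Percent activity scaled between DMSO and PTC124 positive control, with concentration-effect curves classified by fit quality and response.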

Assay [4] can be described thus: S16 Schwann cell viability assay (CellTiter-Glo assay) (AID 624031).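 Further: native untransfected S16 rat Schwann cells; cellular ATP luminescence as a viability measure; plate controls were DMSO-treated cells for no effect and cell-free wells for full effect; nearly all actives have a fitted effect of over 70% in size.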 The following applies: S16 rat Schwann cells viability, 24 h; series mostly up to 57.5 µM. The gist of the method:
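Rat S16 Schwann cells without reporter constructs received compound or DMSO for 24 h at 37 °C under 5% CO2. Cellular ATP was then quantified by CellTiter-Glo luminescence, with vehicle wells defined as 0% activity and cell-free wells as reference.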
In general terms: In ATP-based viability assays light output follows the ATP content of the culture.

The nature of assay [5]: S16 Schwann cell PMP22 intronic element firefly luciferase assay (AID 624032).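 Further: plate controls were DMSO for no effect and PTC124 positive control mean for full effect; nearly all actives have a fitted effect of over 30% in size.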 The settings on record: S16 rat Schwann cells, PMP22 element FLuc, 24 h; series mostly up to 57.5 µM. The procedure, abridged: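 Luciferase reporter of PMP22 intronic-element expression in stably transfected S16 rat Schwann cells, read by ONE-Glo luminescence after 24 h compound exposure at 37 C. Activity scaled between DMSO (0%) and positive-control PTC124; concentration-effect curves quality-classified.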

Assay [6] in a line: S16 Schwann cell PMP22 intronic element beta-lactamase assay (AID 624044; calls by dose curve;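 further: 0% = DMSO and -100% = potassium clavulanate positive control; nearly all actives have a fitted effect of over 15% in size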). The following applies: S16 rat Schwann cells, PMP22 element beta-lactamase FRET, 24 h; ratio activity, negative = inhibition: at 38.3 µM (top of the series) unless noted. The gist of the method:
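Beta-lactamase reporter under a PMP22 intronic regulatory element in stable S16 rat Schwann cells; 24 h compound exposure. 460 nm blue signal normalized between DMSO (0%) and potassium clavulanate, with 535 nm FRET tracking viability; curves classed by r2 and response.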

Assay [7] in a line: qHTS assay for small molecule agonists of the antioxidant response element (ARE) signaling pathway (AID 651741; active means well fitted activation curve with a large enough effect in the signal ratio; the % refers to the signal ratio; further: potency means the concentration at half of the fitted maximal effect; on activation: % of control where 0% means no effect). The settings on record: HepG2 ARE-bla reporter, beta-lactamase FRET ratio, 16 h; series mostly up to 96 µM. The procedure, abridged: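 Agonist activity is measured as ARE-driven beta-lactamase expression in a stable HepG2 reporter line, using 16 h compound treatment at 37 C and a FRET substrate fluorescence readout after 2 h.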

Assay [8] in a line: qHTS assay for small molecule activators of the p53 signaling pathway (AID 651743; active means well fitted activation curve with a large enough effect in the signal ratio, not every such curve was filed as active; the % refers to the signal ratio; further: % of control where 0% means no effect). The settings on record: HCT-116 p53RE-bla, beta-lactamase FRET ratio, 16 h; activation: stronger effect = higher value. The gist of the method: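 A beta-lactamase reporter under p53 response element control, stably carried by HCT-116 cells, reported pathway activation. Test compounds were applied for 16 hours at 37 C, and fluorescence was measured 2 hours after adding the B/G FRET substrate.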

Assay [9] is described as follows: qHTS assay for small molecule activators of the nuclear factor-kappa B (NF-kB) signaling pathway (AID 651749; active means well fitted activation curve with a large enough effect in the signal ratio; the % refers to the signal ratio; further: % of control where 0% means no effect). The settings on record: NF-kB-bla ME-180 cells, beta-lactamase FRET ratio, 16 h; stronger effect = higher value. The procedure, abridged:
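FRET-based beta-lactamase detection in ME-180 cells reports NF-kB response-element-driven transcription following overnight (16 hr) compound treatment.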

The nature of assay [10]: qHTS assay for environmental chemicals that activate the Aryl hydrocarbon Receptor (AhR) signaling pathway (AID 651777). Further: % of control where 0% means no effect; nearly all actives have a fitted effect of over 15% in size. The following applies: 1A2-DRE human hepatoma cells, luciferase, 24 h; activation: stronger effect = higher value. The procedure, abridged: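 Measured luciferase activity, read 30 min after One-Glo addition at room temperature, from human hepatoma cells bearing a dioxin response element–CYP1A2 promoter reporter and exposed to compound for 24 hr at 37 C.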

In assay [11] the target is Peroxisome proliferator-activated receptor alpha (Homo sapiens) (UniProt Q07869). Put plainly: qHTS assay for small molecule agonists of the peroxisome proliferator-activated receptor alpha (PPARalpha) signaling pathway (AID 651778). Further: % of control where 0% means no effect. The settings on record: PathHunter PPARalpha complementation, chemiluminescence, 6 h; stronger effect = higher value. The gist of the method:
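Chemiluminescence from complemented enzyme reported PPARalpha activation in cells after 6 hr of compound treatment at 37 C. The detection reagent was incubated for 60 min at room temperature, and compounds were scored as agonists.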

Assay [12] in a line: qHTS assay for small molecule disruptors of the mitochondrial membrane potential - 1 hr assay (AID 651754; calls by dose curve; further: on the % scale 0 is the no-effect control and ±100 the full control effect; nearly all actives have a fitted effect of over 35% in size). The following applies: series mostly up to 92.2 µM. The gist of the method:
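Read-out: dye fluorescence at 490 nm ex/535 nm em (monomers) and 540 nm ex/590 nm em (aggregates) in HepG2 cells. Compound exposure 1 hr at 37C, followed by 30 min dye loading.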

The nature of assay [13]: qHTS assay for small molecule disruptors of the mitochondrial membrane potential - 5 hr assay (AID 651755; calls by dose curve; further: on the % scale 0 is the no-effect control and ±100 the full control effect; nearly all actives have a fitted effect of over 40% in size). The settings on record: JC-1-type ratio dye; series mostly up to 92.2 µM. The gist of the method: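 Membrane-potential dye readout: red aggregate (540 ex/590 em) versus green monomer (490 ex/535 em) fluorescence after 30 min dye loading, following 5 hr compound exposure at 37C of overnight-plated HepG2 cells.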

Assay [14] addresses Tumor necrosis factor (Homo sapiens) (UniProt P01375). Description: qHTS assay to identify small molecules that stimulate Tumor Necrosis Factor-alpha (TNF-alpha) secretion (AID 651757; active means well fitted curve in the direction sought with a large enough effect in the signal ratio; the % refers to the signal ratio; further: 0% is about no effect). The settings on record: Human cells, HTRF 665/615 ratio; series mostly up to 92.2 µM. The procedure, abridged:
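THP-1 cells, 3000/well; compound 17 hrs, 37 C; add cryptate/XL665 anti-TNF-alpha antibody pair; 3 hr RT; TR-FRET (HTRF) read of secreted TNF-alpha. Quantitative HTS format.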

A short description of assay [15]: qHTS assay to identify small molecules that stimulate interleukin-8 (IL-8) secretion (AID 651758; active means well fitted activation curve with a large enough effect in the signal ratio; the % refers to the signal ratio; further: 0% is about no effect). The settings on record: HTRF ratio (665/615); series mostly up to 92.2 µM. The gist of the method: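 Secreted IL-8 measured homogeneously by TR-FRET (two labelled anti-IL-8 antibodies, 1-3 h at room temperature) after a 16 h, 37 C compound treatment of THP-1 cells at 2000 cells/well.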

Chain of Luciferin 4-monooxygenase (Photinus pyralis) (P08659 whole entry, looked up): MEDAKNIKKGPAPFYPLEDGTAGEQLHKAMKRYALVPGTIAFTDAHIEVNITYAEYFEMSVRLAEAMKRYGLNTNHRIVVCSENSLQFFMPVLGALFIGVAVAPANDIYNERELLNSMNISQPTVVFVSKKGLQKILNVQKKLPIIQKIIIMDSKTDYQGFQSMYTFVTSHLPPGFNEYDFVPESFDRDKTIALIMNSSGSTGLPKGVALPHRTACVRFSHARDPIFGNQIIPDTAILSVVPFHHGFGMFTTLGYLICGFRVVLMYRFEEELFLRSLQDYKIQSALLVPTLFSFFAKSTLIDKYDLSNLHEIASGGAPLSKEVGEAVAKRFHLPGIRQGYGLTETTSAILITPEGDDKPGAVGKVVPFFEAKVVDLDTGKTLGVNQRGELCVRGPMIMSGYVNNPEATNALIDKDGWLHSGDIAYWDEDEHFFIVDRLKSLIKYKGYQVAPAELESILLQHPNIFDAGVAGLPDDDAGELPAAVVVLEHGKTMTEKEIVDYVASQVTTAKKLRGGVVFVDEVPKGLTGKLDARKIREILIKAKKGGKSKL
Chain of Voltage-gated inwardly rectifying potassium channel KCNH2 (Homo sapiens) (Q12809 whole entry, looked up): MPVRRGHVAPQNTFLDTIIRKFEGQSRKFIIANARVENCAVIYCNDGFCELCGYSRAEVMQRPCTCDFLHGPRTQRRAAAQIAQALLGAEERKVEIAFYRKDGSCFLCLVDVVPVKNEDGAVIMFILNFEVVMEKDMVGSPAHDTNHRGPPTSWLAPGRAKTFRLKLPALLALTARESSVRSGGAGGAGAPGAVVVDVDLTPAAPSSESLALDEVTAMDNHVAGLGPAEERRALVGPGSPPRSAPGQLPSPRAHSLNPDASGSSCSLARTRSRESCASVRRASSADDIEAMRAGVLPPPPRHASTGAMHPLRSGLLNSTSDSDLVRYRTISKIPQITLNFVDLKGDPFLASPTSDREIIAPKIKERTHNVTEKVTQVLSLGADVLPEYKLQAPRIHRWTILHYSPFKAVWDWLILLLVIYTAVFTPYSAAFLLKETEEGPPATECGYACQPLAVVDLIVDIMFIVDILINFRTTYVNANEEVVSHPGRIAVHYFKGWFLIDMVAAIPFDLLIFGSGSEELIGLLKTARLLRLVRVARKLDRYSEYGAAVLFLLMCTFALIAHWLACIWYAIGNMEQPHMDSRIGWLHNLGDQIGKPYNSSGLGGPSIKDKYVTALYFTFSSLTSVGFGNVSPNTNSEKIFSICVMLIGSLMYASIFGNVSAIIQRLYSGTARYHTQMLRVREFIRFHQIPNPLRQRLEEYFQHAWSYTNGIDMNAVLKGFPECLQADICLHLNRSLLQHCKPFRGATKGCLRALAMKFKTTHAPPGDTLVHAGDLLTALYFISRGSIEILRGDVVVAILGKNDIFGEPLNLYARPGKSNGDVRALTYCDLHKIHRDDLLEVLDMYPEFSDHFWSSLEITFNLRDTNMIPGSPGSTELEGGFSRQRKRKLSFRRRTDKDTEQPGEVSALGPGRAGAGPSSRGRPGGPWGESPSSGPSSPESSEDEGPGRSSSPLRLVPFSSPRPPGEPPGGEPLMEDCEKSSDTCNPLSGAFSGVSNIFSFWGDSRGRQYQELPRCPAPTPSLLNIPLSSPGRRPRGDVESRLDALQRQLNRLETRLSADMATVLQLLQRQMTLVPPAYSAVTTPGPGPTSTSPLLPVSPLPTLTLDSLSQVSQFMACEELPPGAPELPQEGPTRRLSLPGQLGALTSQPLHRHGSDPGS
Chain of Peroxisome proliferator-activated receptor alpha (Homo sapiens) (Q07869 whole entry, looked up): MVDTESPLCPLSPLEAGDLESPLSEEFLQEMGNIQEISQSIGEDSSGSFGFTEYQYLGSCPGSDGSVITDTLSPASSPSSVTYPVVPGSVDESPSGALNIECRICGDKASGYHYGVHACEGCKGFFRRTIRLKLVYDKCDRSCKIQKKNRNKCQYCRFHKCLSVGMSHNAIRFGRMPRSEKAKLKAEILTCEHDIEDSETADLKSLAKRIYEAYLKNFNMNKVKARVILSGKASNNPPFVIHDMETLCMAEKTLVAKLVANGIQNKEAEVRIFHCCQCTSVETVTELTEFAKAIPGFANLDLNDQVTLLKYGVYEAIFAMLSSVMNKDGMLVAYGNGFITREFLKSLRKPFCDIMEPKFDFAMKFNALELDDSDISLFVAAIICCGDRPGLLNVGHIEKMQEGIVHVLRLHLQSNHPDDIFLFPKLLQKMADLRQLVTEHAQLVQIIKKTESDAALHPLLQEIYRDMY
Chain of Tumor necrosis factor (Homo sapiens) (P01375 whole entry, looked up): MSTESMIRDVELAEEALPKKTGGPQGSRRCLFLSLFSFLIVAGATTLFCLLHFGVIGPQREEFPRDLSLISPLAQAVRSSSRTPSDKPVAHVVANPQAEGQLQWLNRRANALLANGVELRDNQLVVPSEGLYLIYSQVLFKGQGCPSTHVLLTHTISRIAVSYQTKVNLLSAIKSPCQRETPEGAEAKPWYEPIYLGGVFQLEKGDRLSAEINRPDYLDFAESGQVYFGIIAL
Chain of Thyroid hormone receptor beta (Homo sapiens) (P10828 whole entry, looked up): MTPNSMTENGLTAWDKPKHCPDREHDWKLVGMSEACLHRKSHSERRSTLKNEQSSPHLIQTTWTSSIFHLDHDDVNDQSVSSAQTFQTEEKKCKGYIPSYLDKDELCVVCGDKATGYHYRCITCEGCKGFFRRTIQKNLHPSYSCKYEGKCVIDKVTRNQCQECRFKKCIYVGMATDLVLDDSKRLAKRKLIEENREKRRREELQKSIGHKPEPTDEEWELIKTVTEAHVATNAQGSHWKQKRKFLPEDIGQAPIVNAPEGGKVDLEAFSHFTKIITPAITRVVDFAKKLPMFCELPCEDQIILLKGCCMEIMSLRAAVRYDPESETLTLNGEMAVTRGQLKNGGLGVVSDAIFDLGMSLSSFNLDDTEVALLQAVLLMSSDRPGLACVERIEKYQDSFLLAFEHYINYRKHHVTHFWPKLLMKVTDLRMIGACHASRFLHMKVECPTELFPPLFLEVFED

`C[Si](C)(C)O[Si](C)(C)C`: in assay [1], the activity change % (negative = inhibition) was 22.8%. Moreover, the Potency entry in assay [2], in assay [3], in assay [4], in assay [5] and in assay [7] was “inactive” in each case. Besides, the ratio activity, negative = inhibition in assay [6] is -0.118%. In addition, the activation is -3.5% in [8], -1.12% in [9] and 1.01% in [10]. In addition, in assay [11], the max response is -0.124%.

On to `CC(C)CCC[C@@H](C)[C@H]1CC[C@H]2[C@@H]3CC=C4C[C@@H](O)CC[C@]4(C)[C@H]3CC[C@]12C`, for which the activity change % (negative = inhibition) in [1] was -1.74%. The Potency result in assay [2], in assay [4] and in assay [5] was “inactive” throughout. The ratio activity, negative = inhibition in assay [6] is 7.26%. For the same compound, in [7], the Potency was 54.5 µM (active). Further, the activation in [8] was -0.872%; in assay [9] it was 0.0919%; in assay [10], -1.61%. Further, the max response in assay [11] was -0.612%.

For `OCc1ccccc1`, in assay [1], the activity change % (negative = inhibition) is -15.9%. Moreover, the Potency result in [2], in assay [3], in assay [4], in [5], in [12] and in assay [13] was “inactive” in each case. In addition, the Potency entry in [14] and in assay [15] was “inactive” in each case. The ratio activity, negative = inhibition in [6] is -1.75%. In addition, the activation in assay [9] is 0.143%; in assay [10] it was 0.173%. Further, the max response in [11] is 2.92%.

Take `CC1=CCC2CC1C2(C)C` (configuration not stated): the activity change % (negative = inhibition) in [1] is 6.5%. Also, the Potency result in assay [2], in [4], in assay [5], in assay [7], in assay [12] and in assay [13] was “inactive” in each case. Moreover, the Potency entry in assay [14] and in [15] was “inactive” throughout. Moreover, the ratio activity, negative = inhibition in assay [6] is 2.01%. Also, the results for the activation in [8], in assay [9] and in assay [10] were -1.57%, -0.174% and 1.2%, respectively. Besides, the max response in assay [11] is -6.44%.

Consider `OCC(O)CO`, for which, in assay [1], the activity change % (negative = inhibition) is -5.42% and 3.32%. Moreover, the Potency result in assay [2], in assay [3], in [5], in assay [12], in [13] and in assay [14] was “inactive” in each case. The ratio activity, negative = inhibition in [6] is 2.96%. Further, the activation in assay [8] was -2.04% and 0.703%; in assay [9], 0.141% and 0.577%; in assay [10] it was -0.636% and 0.226%. In assay [11], the max response was -3.36% and -0.557%.

As for `C/C=C/C=C/C(=O)O`, the activity change % (negative = inhibition) in assay [1] was 1.05%. The Potency entry in assay [2], in assay [3], in [4], in [5], in assay [14] and in assay [15] was “inactive” throughout. The activation in [10] is 0.214%. Also, the max response in assay [11] is 0.184%.

`CC(C)O`: the activity change % (negative = inhibition) in [1] was -11%. The Potency result in [2], in assay [3], in [4], in assay [5], in assay [12] and in assay [13] was “inactive” in each case. Further, the Potency entry in assay [14] and in assay [15] was “inactive” each time. The ratio activity, negative = inhibition in assay [6] is -7.58%. In addition, the activation is -0.863% in [9] and 2.92% in [10]. Also, in [11], the max response is -0.168%.

The record behind these values is PubChem BioAssay (NCATS).
